The values that follow come from ChEMBL document CHEMBL1961873, “Compounds: GSK PKIS; Assays: Nanosyn kinase panel” (2012).

Assay [1] deals with Sphingosine kinase 1 (Homo sapiens) (UniProt Q9NYA1). To be noted: at 1 µM.
Assay [2] concerns the target T1, Sphingosine kinase 2 (Homo sapiens) (UniProt Q9NRA0).
T1 sequence (whole entry): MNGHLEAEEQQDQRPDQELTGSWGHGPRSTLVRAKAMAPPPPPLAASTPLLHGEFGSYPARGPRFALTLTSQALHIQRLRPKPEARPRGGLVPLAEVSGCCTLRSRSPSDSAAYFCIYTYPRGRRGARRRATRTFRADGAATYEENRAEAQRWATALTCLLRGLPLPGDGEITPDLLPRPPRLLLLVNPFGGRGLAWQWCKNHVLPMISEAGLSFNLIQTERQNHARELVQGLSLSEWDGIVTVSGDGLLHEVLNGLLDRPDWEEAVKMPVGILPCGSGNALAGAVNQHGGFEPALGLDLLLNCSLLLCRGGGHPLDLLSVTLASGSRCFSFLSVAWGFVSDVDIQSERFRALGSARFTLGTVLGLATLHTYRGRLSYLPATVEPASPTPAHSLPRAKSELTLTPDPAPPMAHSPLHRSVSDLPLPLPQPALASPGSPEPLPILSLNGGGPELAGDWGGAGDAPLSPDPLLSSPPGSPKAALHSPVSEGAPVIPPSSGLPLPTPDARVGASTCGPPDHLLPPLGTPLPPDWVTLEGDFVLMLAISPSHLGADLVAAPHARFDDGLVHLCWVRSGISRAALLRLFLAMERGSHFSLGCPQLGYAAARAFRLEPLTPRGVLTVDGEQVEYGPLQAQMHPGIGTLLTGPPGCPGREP
To be noted: at 0.1 µM.

Assay [3] addresses T1, Sphingosine kinase 2 (Homo sapiens). To be noted: at 1 µM.
Assay [4] addresses Casein kinase II subunit alpha (Homo sapiens) (UniProt P68400). To be noted: at 0.1 µM.
For assay [5] the target is unchanged. To be noted: at 1 µM.
Assay [6] has as its target T2, Inhibitor of nuclear factor kappa-B kinase subunit alpha (Homo sapiens) (UniProt O15111).
T2 sequence (whole entry): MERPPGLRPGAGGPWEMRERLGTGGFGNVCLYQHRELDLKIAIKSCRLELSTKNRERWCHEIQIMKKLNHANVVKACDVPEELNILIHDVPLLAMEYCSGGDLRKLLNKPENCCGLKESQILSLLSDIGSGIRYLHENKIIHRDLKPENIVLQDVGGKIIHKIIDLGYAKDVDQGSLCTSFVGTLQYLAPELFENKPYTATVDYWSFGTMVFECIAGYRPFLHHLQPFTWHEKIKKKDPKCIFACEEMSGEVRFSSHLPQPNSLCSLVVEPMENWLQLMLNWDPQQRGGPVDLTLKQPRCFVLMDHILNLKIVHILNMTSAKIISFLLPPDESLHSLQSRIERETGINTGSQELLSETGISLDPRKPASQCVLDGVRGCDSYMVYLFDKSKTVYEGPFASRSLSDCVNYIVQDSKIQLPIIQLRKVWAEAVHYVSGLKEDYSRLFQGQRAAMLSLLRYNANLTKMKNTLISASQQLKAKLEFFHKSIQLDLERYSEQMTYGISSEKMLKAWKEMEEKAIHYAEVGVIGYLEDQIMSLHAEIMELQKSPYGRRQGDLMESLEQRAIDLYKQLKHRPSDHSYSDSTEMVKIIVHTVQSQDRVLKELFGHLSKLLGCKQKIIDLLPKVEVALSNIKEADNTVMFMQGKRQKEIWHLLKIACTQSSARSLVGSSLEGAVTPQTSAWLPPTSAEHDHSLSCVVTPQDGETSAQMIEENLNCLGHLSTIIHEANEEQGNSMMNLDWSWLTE
The conditions noted are these: at 0.1 µM.

Assay [7] concerns the target T2, Inhibitor of nuclear factor kappa-B kinase subunit alpha (Homo sapiens). The conditions noted are these: at 1 µM.
Assay [8] concerns the target T3, Inhibitor of nuclear factor kappa-B kinase subunit beta (Homo sapiens) (UniProt O14920).
T3 sequence (whole entry): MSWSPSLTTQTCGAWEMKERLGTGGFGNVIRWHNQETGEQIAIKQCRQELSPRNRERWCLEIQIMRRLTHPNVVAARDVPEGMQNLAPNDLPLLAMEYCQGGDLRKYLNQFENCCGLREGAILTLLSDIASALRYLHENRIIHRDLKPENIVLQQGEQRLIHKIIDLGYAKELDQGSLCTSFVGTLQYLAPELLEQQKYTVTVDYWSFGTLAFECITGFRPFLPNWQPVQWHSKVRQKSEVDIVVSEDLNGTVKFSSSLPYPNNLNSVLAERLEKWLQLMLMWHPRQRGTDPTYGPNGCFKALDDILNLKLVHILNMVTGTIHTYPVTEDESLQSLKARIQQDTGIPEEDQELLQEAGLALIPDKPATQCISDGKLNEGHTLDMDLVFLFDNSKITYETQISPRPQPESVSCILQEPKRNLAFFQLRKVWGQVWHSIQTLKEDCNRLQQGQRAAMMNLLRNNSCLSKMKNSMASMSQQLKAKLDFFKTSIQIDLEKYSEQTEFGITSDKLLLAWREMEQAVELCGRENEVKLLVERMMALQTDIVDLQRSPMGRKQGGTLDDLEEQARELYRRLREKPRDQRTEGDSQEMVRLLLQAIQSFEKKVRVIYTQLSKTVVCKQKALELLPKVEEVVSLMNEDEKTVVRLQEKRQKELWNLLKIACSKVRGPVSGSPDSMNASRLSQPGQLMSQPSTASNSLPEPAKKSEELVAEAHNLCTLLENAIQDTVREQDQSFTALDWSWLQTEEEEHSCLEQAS
The conditions noted are these: at 0.1 µM.

Assay [9] has as its target T3, Inhibitor of nuclear factor kappa-B kinase subunit beta (Homo sapiens). The conditions noted are these: at 1 µM.
Assay [10] deals with T4, Inhibitor of nuclear factor kappa-B kinase subunit epsilon (Homo sapiens) (UniProt Q14164).
T4 sequence (whole entry): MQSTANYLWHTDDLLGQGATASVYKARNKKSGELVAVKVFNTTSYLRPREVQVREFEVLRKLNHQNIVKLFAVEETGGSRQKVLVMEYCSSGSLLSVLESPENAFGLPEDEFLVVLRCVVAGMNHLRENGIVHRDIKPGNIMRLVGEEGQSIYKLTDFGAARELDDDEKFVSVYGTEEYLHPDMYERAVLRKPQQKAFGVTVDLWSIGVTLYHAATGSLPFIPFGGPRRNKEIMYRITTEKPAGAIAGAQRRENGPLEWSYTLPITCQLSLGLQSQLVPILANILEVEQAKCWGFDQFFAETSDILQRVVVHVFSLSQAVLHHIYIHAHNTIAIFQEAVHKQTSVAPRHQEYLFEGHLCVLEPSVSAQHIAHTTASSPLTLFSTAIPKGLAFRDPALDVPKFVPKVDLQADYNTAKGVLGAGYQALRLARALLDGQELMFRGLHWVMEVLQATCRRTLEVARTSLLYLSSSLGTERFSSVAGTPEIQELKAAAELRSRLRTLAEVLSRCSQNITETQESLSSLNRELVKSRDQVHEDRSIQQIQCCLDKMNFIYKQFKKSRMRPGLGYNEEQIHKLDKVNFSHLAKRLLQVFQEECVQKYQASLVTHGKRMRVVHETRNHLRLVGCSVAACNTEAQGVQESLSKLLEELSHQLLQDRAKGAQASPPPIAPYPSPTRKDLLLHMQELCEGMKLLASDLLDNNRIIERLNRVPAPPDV
To be noted: at 0.1 µM.

The target in assay [11] is T4, Inhibitor of nuclear factor kappa-B kinase subunit epsilon (Homo sapiens). The conditions noted are these: at 1 µM.
For assay [12], the target named is T5, Serine/threonine-protein kinase Nek1 (Homo sapiens) (UniProt Q96PY6).
T5 sequence (whole entry): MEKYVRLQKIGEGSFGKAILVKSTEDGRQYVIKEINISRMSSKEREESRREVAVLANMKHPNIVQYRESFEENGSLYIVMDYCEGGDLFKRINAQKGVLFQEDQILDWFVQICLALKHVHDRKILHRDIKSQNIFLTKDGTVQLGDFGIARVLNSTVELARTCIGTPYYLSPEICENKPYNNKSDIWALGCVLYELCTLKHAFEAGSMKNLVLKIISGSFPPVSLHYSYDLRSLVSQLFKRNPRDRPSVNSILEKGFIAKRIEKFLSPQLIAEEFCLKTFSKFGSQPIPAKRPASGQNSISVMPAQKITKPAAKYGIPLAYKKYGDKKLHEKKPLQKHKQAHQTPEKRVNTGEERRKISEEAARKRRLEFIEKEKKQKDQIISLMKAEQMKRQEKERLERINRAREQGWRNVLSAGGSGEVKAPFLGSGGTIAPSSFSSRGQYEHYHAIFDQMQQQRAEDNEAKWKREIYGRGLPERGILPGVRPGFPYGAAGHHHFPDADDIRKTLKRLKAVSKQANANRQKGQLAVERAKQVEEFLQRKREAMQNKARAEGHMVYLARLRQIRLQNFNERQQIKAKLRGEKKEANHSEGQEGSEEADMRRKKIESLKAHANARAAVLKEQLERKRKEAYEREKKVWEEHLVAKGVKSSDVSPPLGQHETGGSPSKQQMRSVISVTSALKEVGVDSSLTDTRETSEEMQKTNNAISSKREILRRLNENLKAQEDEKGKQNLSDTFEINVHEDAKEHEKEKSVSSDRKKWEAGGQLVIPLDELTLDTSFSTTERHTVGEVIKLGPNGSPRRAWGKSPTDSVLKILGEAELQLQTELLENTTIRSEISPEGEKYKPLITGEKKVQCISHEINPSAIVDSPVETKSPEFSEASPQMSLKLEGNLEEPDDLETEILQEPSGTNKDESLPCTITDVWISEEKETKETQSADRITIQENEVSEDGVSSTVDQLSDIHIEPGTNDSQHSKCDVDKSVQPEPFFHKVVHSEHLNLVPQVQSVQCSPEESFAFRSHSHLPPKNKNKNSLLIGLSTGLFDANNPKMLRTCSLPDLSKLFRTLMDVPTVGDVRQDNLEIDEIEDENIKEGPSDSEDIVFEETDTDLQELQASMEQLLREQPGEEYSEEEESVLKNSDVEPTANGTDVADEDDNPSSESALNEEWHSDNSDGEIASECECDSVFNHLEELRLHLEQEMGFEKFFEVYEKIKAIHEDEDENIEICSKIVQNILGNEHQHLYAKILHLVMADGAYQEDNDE
To be noted: at 0.1 µM.

The target of assay [13] is T5, Serine/threonine-protein kinase Nek1 (Homo sapiens). To be noted: at 1 µM.
Assay [14] deals with T6, Serine/threonine-protein kinase Nek2 (Homo sapiens) (UniProt P51955).
T6 sequence (whole entry): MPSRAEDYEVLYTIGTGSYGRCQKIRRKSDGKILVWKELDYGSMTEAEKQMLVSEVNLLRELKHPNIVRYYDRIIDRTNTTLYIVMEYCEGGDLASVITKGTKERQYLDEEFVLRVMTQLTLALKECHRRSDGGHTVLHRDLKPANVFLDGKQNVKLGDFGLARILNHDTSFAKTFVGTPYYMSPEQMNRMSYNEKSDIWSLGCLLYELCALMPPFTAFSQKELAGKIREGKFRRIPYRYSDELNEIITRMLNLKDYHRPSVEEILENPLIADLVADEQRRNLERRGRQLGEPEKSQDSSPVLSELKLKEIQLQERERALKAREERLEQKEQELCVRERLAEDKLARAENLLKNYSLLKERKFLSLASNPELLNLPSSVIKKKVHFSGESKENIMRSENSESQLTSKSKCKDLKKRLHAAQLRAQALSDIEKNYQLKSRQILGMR
To be noted: at 0.1 µM.

The target of assay [15] is T6, Serine/threonine-protein kinase Nek2 (Homo sapiens). The conditions noted are these: at 1 µM.
For assay [16], the target named is Serine/threonine-protein kinase Nek6 (Homo sapiens) (UniProt Q9HC98). The conditions noted are these: at 0.1 µM.
Serine/threonine-protein kinase Nek6 (Homo sapiens), sequence (Q9HC98 whole entry): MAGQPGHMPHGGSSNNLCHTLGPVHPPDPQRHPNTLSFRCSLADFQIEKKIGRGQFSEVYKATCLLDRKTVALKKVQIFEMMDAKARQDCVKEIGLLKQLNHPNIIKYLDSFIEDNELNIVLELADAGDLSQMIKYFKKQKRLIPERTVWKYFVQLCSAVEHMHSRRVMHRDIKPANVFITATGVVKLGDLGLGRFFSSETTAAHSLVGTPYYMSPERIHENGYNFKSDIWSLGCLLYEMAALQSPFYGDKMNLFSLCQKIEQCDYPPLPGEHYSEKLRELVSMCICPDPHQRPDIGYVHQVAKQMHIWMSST
For assay [17] the target is unchanged. The conditions noted are these: at 1 µM.
For assay [18], the target named is Serine/threonine-protein kinase Nek7 (Homo sapiens) (UniProt Q8TDX7). The conditions noted are these: at 0.1 µM.
Serine/threonine-protein kinase Nek7 (Homo sapiens), sequence (Q8TDX7 whole entry, looked up): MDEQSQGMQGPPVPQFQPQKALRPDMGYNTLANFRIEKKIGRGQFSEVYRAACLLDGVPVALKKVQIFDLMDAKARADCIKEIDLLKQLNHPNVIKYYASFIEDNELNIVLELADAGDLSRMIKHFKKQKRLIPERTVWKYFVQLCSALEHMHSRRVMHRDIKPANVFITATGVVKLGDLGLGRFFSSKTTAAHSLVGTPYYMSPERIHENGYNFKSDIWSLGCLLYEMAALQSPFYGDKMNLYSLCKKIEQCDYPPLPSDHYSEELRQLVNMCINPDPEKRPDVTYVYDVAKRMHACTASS
Assay [19] has the same target. The conditions noted are these: at 1 µM.
In assay [20] the target is T7, Serine/threonine-protein kinase Nek9 (Homo sapiens) (UniProt Q8TD19).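 Note: reported value is the mean percent inhibition of NEK9.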
T7 sequence (whole entry): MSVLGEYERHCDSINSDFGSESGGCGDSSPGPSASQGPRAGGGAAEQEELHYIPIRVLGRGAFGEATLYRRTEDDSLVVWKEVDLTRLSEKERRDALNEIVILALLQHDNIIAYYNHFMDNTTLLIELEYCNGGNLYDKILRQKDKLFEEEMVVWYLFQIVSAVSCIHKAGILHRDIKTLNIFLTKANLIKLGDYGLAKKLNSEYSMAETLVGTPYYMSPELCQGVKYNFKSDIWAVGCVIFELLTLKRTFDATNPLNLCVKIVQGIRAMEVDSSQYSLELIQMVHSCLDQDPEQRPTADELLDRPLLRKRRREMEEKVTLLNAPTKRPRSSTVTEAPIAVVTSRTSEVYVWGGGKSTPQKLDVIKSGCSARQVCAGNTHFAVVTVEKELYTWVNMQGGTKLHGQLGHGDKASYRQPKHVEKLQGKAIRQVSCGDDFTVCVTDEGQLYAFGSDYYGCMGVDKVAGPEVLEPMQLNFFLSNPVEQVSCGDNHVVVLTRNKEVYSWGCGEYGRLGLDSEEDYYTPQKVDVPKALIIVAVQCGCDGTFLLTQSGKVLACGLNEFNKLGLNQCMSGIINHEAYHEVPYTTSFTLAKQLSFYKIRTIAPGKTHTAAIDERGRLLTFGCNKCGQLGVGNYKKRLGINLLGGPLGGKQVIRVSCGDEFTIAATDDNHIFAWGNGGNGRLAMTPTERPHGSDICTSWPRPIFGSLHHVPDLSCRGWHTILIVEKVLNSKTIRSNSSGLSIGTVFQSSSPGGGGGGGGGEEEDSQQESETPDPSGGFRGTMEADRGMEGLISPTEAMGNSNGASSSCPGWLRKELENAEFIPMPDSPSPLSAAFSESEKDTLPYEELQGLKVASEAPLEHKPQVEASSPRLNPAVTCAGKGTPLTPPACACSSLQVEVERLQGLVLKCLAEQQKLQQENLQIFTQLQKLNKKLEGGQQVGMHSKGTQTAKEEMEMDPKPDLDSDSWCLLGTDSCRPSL
The conditions noted are these: at 0.1 µM.

Casein kinase II subunit alpha (Homo sapiens), sequence (P68400 whole entry, looked up): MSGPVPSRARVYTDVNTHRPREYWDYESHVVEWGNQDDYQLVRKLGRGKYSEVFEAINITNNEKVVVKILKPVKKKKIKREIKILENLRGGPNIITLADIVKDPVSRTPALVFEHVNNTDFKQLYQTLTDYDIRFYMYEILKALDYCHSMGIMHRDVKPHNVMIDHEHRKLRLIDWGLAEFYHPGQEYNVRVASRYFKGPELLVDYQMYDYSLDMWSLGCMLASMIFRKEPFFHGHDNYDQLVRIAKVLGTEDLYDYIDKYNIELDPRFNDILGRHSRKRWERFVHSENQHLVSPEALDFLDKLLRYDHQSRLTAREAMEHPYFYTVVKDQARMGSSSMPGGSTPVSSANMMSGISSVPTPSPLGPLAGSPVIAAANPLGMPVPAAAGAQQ
Sphingosine kinase 1 (Homo sapiens), sequence (Q9NYA1 whole entry): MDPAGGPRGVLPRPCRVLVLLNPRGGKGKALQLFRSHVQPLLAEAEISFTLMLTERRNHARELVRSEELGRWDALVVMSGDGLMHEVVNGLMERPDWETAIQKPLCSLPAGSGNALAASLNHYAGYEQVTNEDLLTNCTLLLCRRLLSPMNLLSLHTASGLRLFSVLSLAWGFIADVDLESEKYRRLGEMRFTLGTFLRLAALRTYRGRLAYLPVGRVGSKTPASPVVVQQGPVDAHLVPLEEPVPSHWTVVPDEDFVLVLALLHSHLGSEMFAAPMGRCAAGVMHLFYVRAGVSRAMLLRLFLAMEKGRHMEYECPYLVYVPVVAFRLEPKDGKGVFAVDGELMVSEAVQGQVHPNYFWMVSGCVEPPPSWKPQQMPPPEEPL

On to `Cc1ccc2c(-c3ccnc(Nc4ccccc4)n3)c(-c3ccc(F)cc3)nn2n1`, for which the inhibition was 1.05% in assay [1]; -1.64% in assay [2]; 0% in assay [3]; 1.08% in assay [4]; -2.67% in assay [5]; 5% in assay [6]. Besides, the inhibition in assay [7] amounted to 0.7%; in [8] it was 4.32%; in assay [9], 1.74%; in assay [10] it was 1.25%; in assay [11], 3.29%; in [12], 2.02%. The inhibition in assay [13] is 2.14%; in assay [14], 4.21%; in assay [15], 3%; in assay [16], 4.02%; in assay [17], -0.68%; in assay [18] it was 2.06%. Further, the inhibition is 2.94% in assay [19] and -1.05% in [20].

A word on the inhibition: it is the relative decrease from the control value, in per cent.
